Compound activity from PubChem BioAssay.
Compounds with a hit are over-represented: about 0.97% of the library has one in this group of screens.
pAkt inh: inhibitors of Akt phosphorylation | Neuro2A IGF-stimulated pAkt S473 HTRF, 20 min; active compounds read low | activity change, % for hits at 50 µM | 0.32% of 360,000 active; in the data active = activity change below about -80%; inconclusive = mostly about -51% to -80%; also: % is scaled to controls: 0 for no effect and ±100 for the full control effect
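Neuro2A cells (4,500/well, DMEM with 0.5% FBS) were treated with compound at a single 50 µM final concentration, stimulated with 6 nM IGF for 20 min at 37 °C, and lysed. Phospho-Akt Ser473 was read by HTRF as 665/615 ratio ×10^4.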
CCT modulator: modulators of cytosolic chaperonin (CCT/TRiC) activity. purified chaperonin ATPase assay, HTRF ADP detection, 30 min. activity change, % (no concentration beside the values), hits read low. 0.3% of 360,000 active; in the data active = activity change below about -30%; also: % is scaled to controls: 0 for no effect and ±100 for the full control effect
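TRiC at 40 or 20 nM final (batch-dependent) in 30 mM Tris pH 7.4, 100 mM KCl, 5 mM MgCl2, 1 mM DTT, with compound at single 76 uM and 10 uM ATP, 30 min at 37 deg C. ADP detected by HTRF Transcreener, 665/615 ratio.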
MBNL1-CUG inh: inhibitors of human MBNL1 binding to CUG repeat RNA; TR-FRET MBNL1-His/biotin-(CUG)12 binding, 665/545 ratio; Potency, µM (doses to about 57.5 µM), inactives show at the top dose activity change, negative = inhibition, hits mostly inhibitors; 0.036% of 280,000 active; active = well fitted inhibition curve with a large enough effect in the signal ratio, with a control signal flat, not every such curve was filed as active; inconclusive = small, poorly fitted or top-dose-only effect, or effect the other way, or a change in a side signal; inactive = no such curve, though single readings can be large or run the other way; the % refers to the signal ratio; also: potency is read from the fitted curve at half-maximal effect; % is scaled to controls: 0 for no effect and ±100 for the full control effect
Target sequence (Q9NR56 whole entry, looked up): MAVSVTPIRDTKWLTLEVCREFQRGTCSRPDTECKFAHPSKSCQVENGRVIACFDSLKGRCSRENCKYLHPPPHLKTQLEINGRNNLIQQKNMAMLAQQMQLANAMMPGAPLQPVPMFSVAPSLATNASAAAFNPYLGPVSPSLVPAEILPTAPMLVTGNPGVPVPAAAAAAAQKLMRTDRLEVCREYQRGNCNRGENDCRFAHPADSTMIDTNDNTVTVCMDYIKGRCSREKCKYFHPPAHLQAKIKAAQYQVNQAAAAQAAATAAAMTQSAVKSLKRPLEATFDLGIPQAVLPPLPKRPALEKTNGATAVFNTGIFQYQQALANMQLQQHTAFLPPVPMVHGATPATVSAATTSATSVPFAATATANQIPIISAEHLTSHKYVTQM
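TR-FRET readout: Ex 340 nm, 665/545 nm emission ratio, normalized to buffer-only (basal) and MBNL1-(CUG)12 controls. Complex of MBNL1-His with Biotin-(CUG)12, compounds 92 nM–58 uM, incubated 60 min at room temperature.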
uPA generation: cell surface uPA generation inhibition | cell surface uPA generation assay, qHTS | Potency, µM (highest dose often 38.3 µM), inactives show top-dose activity change, negative = inhibition, actives largely listed as inhibitors | 0.31% of 330,000 active; active = well fitted inhibition curve with a large enough effect; inconclusive = small, poorly fitted or top-dose-only effect; inactive = no such curve, though single readings can be large or run the other way; tested in mouse RAW 264.7 cells; also: potency is read from the fitted curve at half-maximal effect; % is scaled to controls: 0 for no effect and ±100 for the full control effect; nearly all actives have a fitted effect of over 55% in size
Epigenetic derep: derepresses silenced GFP reporter in murine cells; 0.2% of 280,000 active; Potency, µM (top dose mostly 53.9 µM), for inactives: top-dose GFP activation, hits mostly activators; AID 1865; murine LDR cells, GFP reporter derepression, 30 h; also: potency is read from the fitted curve at half-maximal effect; % of control where 0% means no effect; nearly all actives have a fitted effect of over 60% in size
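Readout is the number of GFP-expressing murine LDR cells, counted by cytometry following washing. Cells were treated with compound for 30 h at 37 C; the stably integrated CMV-GFP locus is normally silent.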
MmCpn inh: M. maripaludis TRiC chaperonin inhibition; AID 504842; 0.031% of 330,000 active; purified Mm-Cpn ATPase, ADP Transcreener TR-FRET; Potency, µM (series often up to 76.9 µM), inactives show at the highest dose activity, negative = inhibition, hits mostly inhibitors; also: potency is read from the fitted curve at half-maximal effect; % is scaled to controls: 0 for no effect and ±100 for the full control effect; nearly all actives have a fitted effect of over 80% in size
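Purified archaeal Mm-CPN (25nM final) preincubated 10 min at 37degC with compound, then 10uM ATP for 30 min at 37degC; ADP measured by HTRF Transcreener TR-FRET; buffer 30 mM TRIS pH 7.4, 100mM KCl, 5mM MgCl2, 1mM DTT.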
* marks the source's active call; other numbers are inactive results; i = inactive; ? = inconclusive; . = not tested or not shown; [ ] = another dose, or the depositor's remark. Unless noted, calls follow the shape of the dose curve; as a rule, active = well fitted curve in the direction sought with a large enough effect; inconclusive = small, poorly fitted or top-dose-only effect, or another doubt; inactive = no such curve, though single readings can be large; an effect the other way counts as inactive or inconclusive.

SMILES | pAkt inh | CCT modulator | MBNL1-CUG inh | uPA generation | Epigenetic derep | MmCpn inh
C[N+]1(C)CCC(=C(c2ccccc2)c2ccccc2)CC1 | i | 0 | . | -17% | 0%[16.9 µM] | 1%
O=C(O)CCCCCNC(=O)CSc1nnc(-c2ccco2)n1-c1ccccc1 | i | 0 | -5% | 0% | . | -4%
COc1ccc(-n2ncc3c2ncn2nc(-c4ccc(Cl)cc4Cl)nc32)cc1 | . | . | . | . | 1% | .
O=S(=O)(c1ccc(C(F)(F)F)cc1)N1CCCN(c2ccc(C(F)(F)F)cn2)CC1 | i | -34* | -3% | 1% | 0% | 1%
COc1ccc2[nH]c3c4c(ccc3c2c1)C(=O)C=CC4=O | i | 0 | 10% | 3.2µM* | 2% | 0%
Cc1nn(-c2nc(-c3ccc(F)cc3)cc(C(F)(F)F)n2)c(C)c1Cl | . | . | . | . | -1% | .
CCc1ccc(N2CC(C(=O)OCC(=O)Nc3cc(C)on3)CC2=O)cc1 (stereo not given) | -89%* | 1 | -2% | 7% | 1% | 0%
CCN(CC)C(=O)C1CCCN(Cc2ccc3c(c2)OCO3)C1 (stereo not given) | i | -2 | -8% | -1% | 0% | 1%
Cc1ccc(N(CC(=O)Nc2ccc(-c3nc4ccc(C)cc4s3)cc2)S(C)(=O)=O)cc1 | i | -40* | 20% | -4% | -2% | ?
O=[N+]([O-])c1ccc(/C=N\NS(=O)(=O)c2ccc(F)cc2)o1 | i | -5 | ? | 8.9µM* | . | -1%
CCOC(=O)CSc1nnc(-c2cccs2)n1-c1ccccc1 | i | -1 | 5% | 2% | -1% | .
CCOC(=O)c1sc(NC(=O)CCc2ccccc2)nc1C | i | 0 | 8% | 4.5µM* | . | 4%
Cc1ccccc1-c1noc(-c2cc3ccccc3oc2=O)n1 | . | . | . | . | 6% | .
COc1ccc(C2(CNC(=O)CCC(=O)O)CCCC2)cc1 | -115%* | 2 | -8% | -3% | 1% | 3%
CC(=O)O[C@H]1C2OC(=O)C(C)=C2[C@@H]2OC(=O)[C@]3(CCC4OC41C)OC23 (stereo not given in full) | i | -2 | -7% | 7.1µM* | 1% | -1%
CC1C(NC(=O)/C(=N/OC(C)(C)C(=O)O)c2csc(N)n2)C(=O)N1S(=O)(=O)O (stereo not given) | . | . | . | . | 0% | .
O=C(Cn1nnc(-c2ccccc2)n1)N=Nc1c(O)[nH]c2ccccc12 | -105%* | 0 | 5% | 4% | 0% | 0%
COc1ccc2c(c1)O[C@H](c1ccc3c(c1)OCO3)[C@@H](OC(=O)NS(=O)(=O)c1ccc(F)cc1)C2=O | . | . | . | . | 1% | .
COc1ccc(CNC(=O)CC2C[C@H](C(=O)N(C(C)C)C(C)C)[C@@]3(C)c4[nH]c5ccccc5c4CCN3C2=O)cc1OC (stereo not given in full) | i | -47* | . | 6% | . | -1%
Clc1ccc(-c2csc(NNC3=NCCCCC3)n2)cc1 | -111%* | 0 | 14% | -5% | 1% | -1%
C=C(C)c1cccc(C(C)(C)NC(=O)N(Cc2ccccc2)Cc2ccco2)c1 | . | 1 | -7% | 9% | 5% | 0%
CC(C)CN(C(=O)COC(=O)c1cc(=O)[nH]c2ccccc12)c1c(N)n(Cc2ccccc2)c(=O)[nH]c1=O | i | -30* | . | 3% | . | .
O=C(NNC(=S)NCc1ccccc1)c1ccc(Br)o1 | i | 1 | -4% | 2.8µM* | 0% | 2%
CN(C)S(=O)(=O)c1ccc(C(=O)Nc2nnc(-c3cccs3)o2)cc1 | i | 1 | 0% | ? | 0% | 0%
Nc1cc(C(F)(F)F)ccc1NCCc1ccccn1 | i | -107* | -3% | -3% | . | -5%
SMILES | pAkt inh | CCT modulator | MBNL1-CUG inh | uPA generation | Epigenetic derep | MmCpn inh
CCC(=O)N1CCc2cc(S(=O)(=O)CCC(=O)NCc3ccc(F)cc3)ccc21 | . | . | . | . | -1% | .
COc1ccc(OC)c2c(=S)c3ccccc3[nH]c12 | . | . | . | . | 0% | .
COc1ccc(Nc2nc3c(S(=O)(=O)c4ccc(Br)cc4)nnn3c3ccsc23)c(OC)c1 | . | . | . | . | 0% | .
COc1cc(/C=N/n2cnnc2)ccc1OS(=O)(=O)c1ccccc1[N+](=O)[O-] | i | 0 | ? | 1% | -1% | -1%
O=c1c2cc(F)ccc2sn1-c1ccc(F)cc1 | i | -2 | . | -26% | . | -8%
O=C(Nc1c(-c2ccccc2)nc2sccn12)c1ccccc1 | -106%* | -1 | 2% | -3% | -1% | 2%
O=C(Nc1ccc(OCc2cc(=O)n3c4c(sc3n2)CCCC4)cc1)c1ccccc1 | . | . | . | . | 5% | .
Cc1csc2nc(COC(=O)CNC(=O)c3ccccc3Cl)cc(=O)n12 | . | . | . | . | 1% | .
COCCNC(=O)c1ccc(-n2c(=O)c(=O)[nH]c3ccccc32)cc1 | . | . | . | . | -3% | .
CCN(CC)c1ccc(NC(=O)Nc2cccc3ccccc23)cc1 | i | 1 | -2% | -1% | . | -1%
CCN(CC)S(=O)(=O)c1ccc2nc(NC(=O)c3cncc(Br)c3)sc2c1 | . | . | . | . | 0% | .
COc1ccc(/C=C/C(=O)c2ccc([N+](=O)[O-])o2)cc1OC | i | 0 | . | 2.5µM* | . | -1%
O=S(=O)(c1ccc2ccccc2c1)N1CCN(CCO)CC1 | i | 1 | 6% | -2% | . | 0%
CC1=CCC(C(=O)O)C(C(=O)Nc2nc3ccc(S(C)(=O)=O)cc3s2)C1 (stereo not given) | -120%* | -1 | -21% | -1% | 0% | 4%
Cc1ccc(CN2CC(C(=O)Nc3ccc(C)c(S(=O)(=O)N4CCCCC4)c3)CC2=O)cc1 (stereo not given) | i | -41* | . | -14% | . | .
CCCCCOc1ccccc1C(=O)NCCC(=O)O | i | -9 | -14% | . | -2% | 0%
CC1=[N+](C)c2ccc3ccccc3c2C1(C)C | i | -2 | 107% | 2.2µM* | 8% | -5%
Cc1ccc(C)c(NC(=S)N(CCc2nc3cc(C)c(C)cc3[nH]2)Cc2cccnc2)c1 | i | -58* | -4% | 4% | 0% | 5%
Nc1nc(N)c2cc(Sc3ccc(Cl)cc3)ccc2n1 | i | 0 | . | . | . | .
CC(C)c1ccc2occ(CC(=O)Nc3ccccc3Cl)c2c1 | . | . | . | . | -1% | .
CC(C)N1C(=O)S/C(=C\c2ccc(-c3ccc(Cl)c(C(=O)O)c3)o2)C1=O | i | 0 | 24% | -24% | . | 0%
CC(NC(=O)OC(C)(C)C)C(=O)NC(CCC(=O)OCc1ccccc1)C(N)=O (stereo not given) | i | -60* | -1% | 3% | 3% | 1%
